Shown are actives, neighbours in structure and some others; about 21% of the full set was active somewhere.
TDP1 cell CPT: growth inhibition of DT40 Tdp1-/-;hTDP1 cells with camptothecin (screen for TDP1 inhibitors) | AID 686979 | Potency, µM (highest dose often 46.2 µM), inactives show at the highest dose activity change, negative = growth inhibition, usual class: inhibitors | chicken DT40 Tdp1-/-;hTDP1 cells + 20 nM CPT, ATP luminescence, 48 h | hit rate 12% among 420,000; also: potency is read from the fitted curve at half-maximal effect; % is scaled to controls: 0 for no effect and ±100 for the full control effect; nearly all actives have a fitted effect of over 55% in size
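Cell growth measured by CellTiter-Glo luminescence after a minimum 48 h, 37 C compound exposure with 20 nM CPT in Tdp1-knockout DT40 cells stably expressing hTDP1, seeded 400/well; qHTS titration format.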
DRD3 antagonist: antagonists of human D3 dopamine receptor. AID 652054. hit rate 2.5% among 360,000. max response, negative = inhibition, %. D3R cells, DiscoveRx beta-arrestin luminescence, antagonist mode; hits give low values; in the data active = max response below about -50%; inconclusive = no clear call, values can overlap the other calls; also: % is scaled to controls: 0 for no effect and ±100 for the full control effect
Target sequence (P35462 whole entry, looked up): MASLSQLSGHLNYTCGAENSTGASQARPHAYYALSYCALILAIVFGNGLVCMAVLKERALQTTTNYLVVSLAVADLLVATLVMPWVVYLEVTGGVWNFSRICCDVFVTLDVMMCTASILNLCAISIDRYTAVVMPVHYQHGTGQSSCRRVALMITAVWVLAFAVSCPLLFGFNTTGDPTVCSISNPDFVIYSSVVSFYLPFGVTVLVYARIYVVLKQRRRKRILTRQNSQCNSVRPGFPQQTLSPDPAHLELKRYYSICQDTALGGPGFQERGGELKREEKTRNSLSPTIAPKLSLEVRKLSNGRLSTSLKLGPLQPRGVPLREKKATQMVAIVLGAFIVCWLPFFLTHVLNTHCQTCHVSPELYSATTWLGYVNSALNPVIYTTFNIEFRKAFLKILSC
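Cells expressing the human receptor were seeded at 1500 cells/well, incubated overnight at 37 degrees C in 5% CO2, then exposed to library compounds with dopamine controls for 90 minutes at 37 degrees C before luminescent detection.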
ClpP mod: qHTS Assay for Activators of ClpP; Potency, µM (titrated, usually from 57.5 µM), for inactives: top-dose activity change, negative = active; hit rate 1.9% among 340,000; purified B. subtilis ClpP, FRET peptide cleavage, 20 min; ATP-dependent Clp protease proteolytic subunit (Bacillus subtilis (strain 168)), P80244; active = well fitted falling curve with a large enough effect; inconclusive = small, poorly fitted or top-dose-only effect; inactive = no such curve, though single readings can be large or run the other way; also: potency is read from the fitted curve at half-maximal effect; the source files actives as falling curves though it sought activators and does not explain the sign; nearly all actives have a fitted effect of over 65% in size
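Purified B. subtilis ClpP, 10 microg/mL final in Tris/HCl pH8 with KCl, BSA, glycerol and Tween-20, cleaved an Abz/nitrotyrosine-quenched decapeptide. Fluorescence (ex 320, em 430) was read at 0 and 20 min at room temperature. Delta was normalized to 5.8 microM ADEP and DMSO/no-enzyme controls.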
TDP1 cell noCPT: qHTS for Inhibitors of human tyrosyl-DNA phosphodiesterase 1 (TDP1): qHTS in cells in absence of CPT | DT40 Tdp1-/- hTDP1 cells, no CPT, ATP luminescence, 48 h | Potency, µM (series often up to 46.2 µM), inactives show at the highest dose activity change, negative = growth inhibition, actives largely listed as inhibitors | hit rate 15% among 420,000; also: potency is read from the fitted curve at half-maximal effect; % is scaled to controls: 0 for no effect and ±100 for the full control effect; nearly all actives have a fitted effect of over 55% in size
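Growth of hTDP1-complemented DT40 Tdp1-knockout cells is measured by ATP luminescence after at least 48 hr compound exposure at 37 °C, with DMSO substituting for the 20 nM CPT used in the parallel screen.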
IL-1B inflam inh: blocks inflammasome-driven IL-1 beta release | hit rate 4.7% among 360,000 | THP-1 LPS/ATP IL-1B secretion, AlphaLISA, 16 h; hits give low values | activity change, % at 57.5 µM; in the data active = activity change below about -50%; inconclusive = mostly about -30% to -49%; also: % is scaled to controls: 0 for no effect and ±100 for the full control effect
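Secreted IL-1B measured by AlphaLISA bead assay after 16 h compound exposure of THP-1 cells; compounds (final up to 57.5 uM) added 1 h before LPS (250 ng/mL) and ATP (1.25 mM) stimulation; lower signal means less secretion.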
DRD3 agonist: activates the human D3 dopamine receptor. P35462. D3R DiscoveRx beta-arrestin cells, luminescence, 90 min. max activation, %. hit rate 0.58% among 410,000; in the data active = max activation above about 30%; also: 0% is about no effect
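Agonist-mode cell screen: cells plated at 1500/well and incubated overnight at 37 °C, then exposed to library compounds for 90 min at 37 °C. Detection reagent was added for 30–60 min at room temperature, and luminescence was read.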
The depositor's hits bear a star; ? = inconclusive; nt = not tested or not shown; ! = repeats disagree; [ ] = another dose, or the depositor's remark. Unless noted, calls follow the shape of the dose curve; as a rule, active = well fitted inhibition curve with a large enough effect; inconclusive = small, poorly fitted or top-dose-only effect; inactive = flat fitted curve, though single readings scatter.

SMILES	TDP1 cell CPT	DRD3 antagonist	ClpP mod	TDP1 cell noCPT	IL-1B inflam inh	DRD3 agonist
O=C1NC(=O)C2(CCN(c3ccccc3)CC2)C(=O)N1	8%	19	1%	1%	7	2
CC(C)C(=O)c1cn(Cc2ccccc2C#N)c2ccccc12	?	-9	4%	?	-14	-7
O=c1[nH]cnc2[nH]ncc12	?	-1	0%	-4%	18	19
Cc1ccc(-n2nc3ccc(NC(=O)COc4ccccc4C)cc3n2)cc1	?	nt	?	?	nt	10
CC(C)Cc1nnc(NC(=O)CCC(=O)N2CCC3(CC2)OCCO3)s1	16%	-1	nt	3%	23	-6
O=C(c1ccc2nc3ccc(Cl)cc3c(=O)n2c1)N1CCC2(CC1)OCCO2	-28%	-12	14µM*	-11%	-9	10
Cc1cccc(N2CCN(C(=O)CCCCn3c(=O)[nH]c4ccsc4c3=O)CC2)c1C	?	nt	-5%	18µM*	nt	10
CN1CCN(c2nc([N+](=O)[O-])nn2C)CC1	-14%	-18	-1%	-1%	-12	-18
C[C@H]1CN([C@@H](C)CO)C(=O)c2cc(NC(=O)Nc3cccc4ccccc34)ccc2O[C@@H]1CN(C)Cc1ccc(-c2ccccc2)cc1	23µM*	-5	?	16µM*	1	-2
Cc1ccc(-n2nc(C)c3c2NC(=O)CSC3c2ccc(O)cc2)cc1Cl (stereo unspecified)	-26%	nt	-6%	?	nt	-6
COC(=O)C(O)(c1ccc(NC(=S)NC(=O)c2ccc(Cl)cc2Cl)cc1)C(F)(F)F (stereo unspecified)	?	?	-1%	15µM*	-1	-6
C/C(N)=C(/C#N)C(=O)CSc1nc2cc(Cl)ccc2c(=O)n1-c1ccc(C)cc1	-6%	-1	1%	?	10	-7
N=C1c2ccccc2CN1NC(=O)c1ccc(Br)cc1	-15%	-13	-3%	2%	-102*	-23
C#CCN(C)C(C)Cc1ccccc1 (stereo unspecified)	?	?	-14%	3.7µM*	-15	-26
O=c1c2ccccc2nc2n1CCS2(=O)=O	2.9µM*	?	nt	-109%	-89*	13
CC(CC(C#N)(c1ccccc1)c1ccccc1)N(C)C (stereo unspecified)	?	-13	0%	?	-17	0
COc1cc(C(=O)N2Cc3ccccc3-n3nncc3C2)cc(OC)c1OC	-10%	-10	1%	-20%	47	4
CCCN(CCC)c1c([N+](=O)[O-])cc(C(F)(F)F)cc1[N+](=O)[O-]	-6%	nt	nt	0%	nt	nt
CC(C)C[C@H](NC(=O)[C@H](Cc1ccccc1)NC(=O)CNC(=O)[C@H](CO)NC(=O)[C@@H](N)Cc1ccc(O)cc1)C(=O)N[C@H](C(=O)O)[C@H](C)O	-2%[4.12 µM]	nt	nt	2%[4.12 µM]	nt	nt
COc1ccccc1N1C(=O)NC(=O)/C(=C\c2cnn(-c3ccccc3)c2)C1=O	?	12	nt	?	-90*	3
COC(=O)C1=C(c2ccc(F)cc2OCc2ccccc2)C[C@@H]2CC[C@H]1N2C(=O)NC1CC1	16µM*	3	-7%	?	-3	-3
Cc1ccc(S(=O)(=O)N2CCC(=O)N(CCOC(=O)Nc3cccc(Cl)c3)CC2)cc1	12µM*	23	-2%	21µM*	-12	2
CC/C(=N\NC(=O)Nc1ccccc1)c1c(O)n(Cc2ccccc2)c(=O)[nH]c1=O	3%	3	?	-2%	12	-1
CC(C)[C@H](N)C(=O)OCC(CO)OCn1cnc2c(=O)[nH]c(N)nc21 (stereo partly specified)	13µM*	nt	nt	11µM*	nt	-5
N=c1c[n+](C2CCCCC2)[n-]o1	1%	5	-1%	10%	-6	4
CCC(=O)C(CCN1CCOCC1)(c1ccccc1)c1ccccc1	?	-15	nt	?	-1	-5
Cc1cccc(OCC(=O)Nc2cc(-c3ccccc3F)nn2-c2ccccc2)c1	?	nt	-9%	?	nt	-5
